Assay results published in the supplement of paper PMC10849652.
The full data set covers some 8,800 targets. This sample favours those with a hit. About 0.5% of all pairs of compound and target were hits.

Experiments:
Assay in all cases: log2 fold change, soluble protein after heating vs DMSO (PISA); higher = thermal stabilisation; K562 lysate, 10 uM; active = over 0.2 and 3.5 SD of the protein, either way, in both replicates (recomputed)
erlotinib = compound: C#Cc1cccc(Nc2ncnc3cc(OCCOC)c(OCCOC)cc23)c1 [erlotinib]
How it was run: (§1)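 To prepare the extract, K562 pellets were dounce-homogenised in PBS pH 7.4 with 1 mM MgCl2, giving crude material at 1 mg/mL protein. This was treated with 10 μM compound for 30 min, then heated in aliquots for 3 min over 48°C-58°C before pooling and addition of NP-40 to 0.5% at 4°C. Centrifugation at 21,000xg for 90 min left soluble protein in the supernatant, which TMTpro 16plex LC-MS/MS quantified with equalised channel sums. Results are log-two fold changes in thermal stability compared with solvent controls, from duplicates.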

[1] = compound: C1=CC(=CC=C1C2=NC3=C(N2)C=C(C=C3)C(=O)N)OC4=CC=C(C=C4)Cl
How it was run: as §1

[2] = compound: C1=CC2=NC=CN=C2C=C1/C=C/3\C(=O)NC(=O)S3
How it was run: as §1

[3] = compound: C1=CC=C(C=C1)C2=NC(=C(N2)C3=CC=NC=C3)C4=CC(=C(C=C4)Cl)O
How it was run: as §1

IRAK-1-4 Inhibitor I = compound: C1COCCN1CCN2C3=CC=CC=C3N=C2NC(=O)C4=CC(=CC=C4)[N+](=O)[O-] [IRAK-1-4 Inhibitor I]
How it was run: as §1

ibrutinib = compound: C=CC(=O)N1CCC[C@@H](n2nc(-c3ccc(Oc4ccccc4)cc3)c3c(N)ncnc32)C1 [ibrutinib]
How it was run: as §1

[4] = compound: CC(=O)c1cnc2ccc(-c3cc(Cl)c(O)c(Cl)c3)nc2c1N[C@H]1CC[C@H](CN(C)C)CC1
How it was run: as §1

ralimetinib = compound: CC(C)(C)Cn1c(N)nc2ccc(-c3[nH]c(C(C)(C)C)nc3-c3ccc(F)cc3)nc21 [ralimetinib]
How it was run: as §1

[5] = compound: CC(C)(O)CC(=O)NCCn1ccc2ncnc(Nc3ccc(Oc4cccc(C(F)(F)F)c4)c(Cl)c3)c21
How it was run: as §1

[6] = compound: CC(C)C1=C2N=C(C=C(N2N=C1)NCC3=CC=CC=C3)NCCCCCCN
How it was run: as §1

[7] = compound: CC1=C(C(CC(=O)N1)C2=CC=C(C=C2)C(F)(F)F)C(=O)NC3=C(C=C4C(=C3)C=NN4)F
How it was run: as §1

[8] = compound: CC1=C(C2=C(C=C1)C(=O)C3=CC=CC=C3N2CCCN)C
How it was run: as §1

[9] = compound: CC1=C(C=C(C=C1)NC(=O)C2=CC(=CC=C2)C(C)(C)C#N)NC3=CC4=C(C=C3)N=CN(C4=O)C
How it was run: as §1

[10] = compound: CC1=C(C=C(C=C1)NC(=O)C2=CC(=CC=C2)N(C)C)NC(=O)C3=CC=C(C=C3)O
How it was run: as §1

[11] = compound: CC1=CC=C(C=C1)SC2=C3C=C(SC3=CN=C2)C(=O)N
How it was run: as §1

[12] = compound: C1CCN(C1)C(=O)NC2=CC=CC(=C2)NC3=NC=C(C(=N3)NCCC4=CN=CN4)Br
How it was run: as §1

[13] = compound: C1CN(CCC1(CC2=CC=C(C=C2)Cl)N)C3=NC=NC4=C3C=CN4
How it was run: as §1

[14] = compound: C/C(=N\NC(=O)C1=CC(=CC=C1)S(=O)(=O)N2CCOCC2)/C3=C(C=CC(=C3)Cl)O
How it was run: as §1

[15] = compound: C1=CC2=C(C=CC(=C2)/C=C\3/C(=O)NC(=NCC4=CC=CS4)S3)N=C1
How it was run: as §1

[16] = compound: C1=CC=C2C(=C1)C3=NNC4=CC=CC(=C43)C2=O
How it was run: as §1

Measured: log2 fold change

ANXA2 (UniProt H0YL33)
inactive: erlotinib -0.153 | [1] 0.088 | [2] -0.108 | [3] -0.027 | IRAK-1-4 Inhibitor I -0.031 | ibrutinib 0.235 | [4] -0.167 | ralimetinib -0.076 | [5] 0.129 | [6] -0.353 | [7] 0.033 | [8] 0.025 | [9] -0.211 | [10] 0.005 | [11] -0.144

ALKBH7 (UniProt Q9BT30)
inactive: erlotinib -0.169 | [1] -0.02 | [3] 0 | [12] -0.033 | [13] 0.027 | IRAK-1-4 Inhibitor I -0.04 | ralimetinib 0.116 | [5] 0.09 | [6] -0.085 | [7] 0.256 | [8] -0.012 | [9] 0.077 | [10] 0.019

AMDHD2 (UniProt Q9Y303)
inactive: [15] 0.212 | [16] -0.391 | [9] 0.014
active: [14] -0.527

ABCA3 (UniProt Q99758)
inactive: erlotinib -0.022 | [14] -0.028 | [1] -0.033 | [15] 0.036 | [2] -0.096 | [3] 0.037 | [16] 0.211 | [12] -0.118 | [13] 0 | IRAK-1-4 Inhibitor I 0.114 | ibrutinib -0.036 | [4] -0.002 | ralimetinib -0.041 | [5] -0.13 | [6] -0.023 | [8] -0.112 | [9] 0.062 | [10] -0.028 | [11] 0.128

ACLY isoform 2 (UniProt P53396)
inactive: [14] -0.122 | [15] 0.002 | [2] -0.018 | [3] 0.012 | [16] -0.034 | [12] -0.027 | [13] -0.029 | IRAK-1-4 Inhibitor I -0.053 | ibrutinib -0.015 | [4] 0.028 | ralimetinib -0.022 | [5] 0.07 | [7] 0.008 | [9] 0.018 | [10] -0.008 | [11] -0.01

ACYP2 (UniProt P14621)
Sequence of UniProt P14621 (P14621 whole entry, looked up): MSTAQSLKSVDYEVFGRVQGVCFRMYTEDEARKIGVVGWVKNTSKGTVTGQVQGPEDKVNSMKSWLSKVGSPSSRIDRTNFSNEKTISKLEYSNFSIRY
inactive: erlotinib -0.057 | [14] 0.256 | [1] 0.007 | [15] -0.176 | [2] 0.002 | [3] -0.049 | [16] -0.185 | IRAK-1-4 Inhibitor I -0.011 | ibrutinib 0.086 | [4] 0.004 | ralimetinib 0.026 | [5] -0.018 | [6] 0.044 | [7] 0.047 | [9] -0.036 | [10] 0.025 | [11] 0.04

ADK, A0A5F9ZH76
inactive: [2] 0 | ibrutinib 0.168 | [4] 0.005 | [7] -0.156 | [11] 0

ANKRD10 (UniProt Q9NXR5)
Sequence of UniProt Q9NXR5 (Q9NXR5 whole entry, looked up): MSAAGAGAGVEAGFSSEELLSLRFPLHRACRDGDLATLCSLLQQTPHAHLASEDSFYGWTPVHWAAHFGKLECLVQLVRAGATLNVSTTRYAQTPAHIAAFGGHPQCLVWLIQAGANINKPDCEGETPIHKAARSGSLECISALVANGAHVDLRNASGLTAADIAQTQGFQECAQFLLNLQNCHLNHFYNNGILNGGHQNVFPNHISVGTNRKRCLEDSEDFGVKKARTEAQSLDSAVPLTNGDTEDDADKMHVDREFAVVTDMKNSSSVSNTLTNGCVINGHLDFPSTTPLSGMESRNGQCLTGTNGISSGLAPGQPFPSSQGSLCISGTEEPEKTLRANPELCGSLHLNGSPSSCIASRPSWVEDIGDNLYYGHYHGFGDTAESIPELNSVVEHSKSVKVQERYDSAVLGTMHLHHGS
inactive: erlotinib 0.023 | [14] 0.045 | [1] -0.041 | [15] 0.009 | [2] 0.055 | [3] 0.012 | [16] -0.066 | IRAK-1-4 Inhibitor I -0.059 | ibrutinib -0.076 | [4] -0.172 | ralimetinib 0.005 | [5] 0.042 | [6] -0.023 | [7] 0.046 | [8] 0.004 | [9] -0.008 | [10] 0.046 | [11] -0.085

ADAM17 (UniProt P78536)
Sequence of UniProt P78536 (P78536 whole entry, looked up): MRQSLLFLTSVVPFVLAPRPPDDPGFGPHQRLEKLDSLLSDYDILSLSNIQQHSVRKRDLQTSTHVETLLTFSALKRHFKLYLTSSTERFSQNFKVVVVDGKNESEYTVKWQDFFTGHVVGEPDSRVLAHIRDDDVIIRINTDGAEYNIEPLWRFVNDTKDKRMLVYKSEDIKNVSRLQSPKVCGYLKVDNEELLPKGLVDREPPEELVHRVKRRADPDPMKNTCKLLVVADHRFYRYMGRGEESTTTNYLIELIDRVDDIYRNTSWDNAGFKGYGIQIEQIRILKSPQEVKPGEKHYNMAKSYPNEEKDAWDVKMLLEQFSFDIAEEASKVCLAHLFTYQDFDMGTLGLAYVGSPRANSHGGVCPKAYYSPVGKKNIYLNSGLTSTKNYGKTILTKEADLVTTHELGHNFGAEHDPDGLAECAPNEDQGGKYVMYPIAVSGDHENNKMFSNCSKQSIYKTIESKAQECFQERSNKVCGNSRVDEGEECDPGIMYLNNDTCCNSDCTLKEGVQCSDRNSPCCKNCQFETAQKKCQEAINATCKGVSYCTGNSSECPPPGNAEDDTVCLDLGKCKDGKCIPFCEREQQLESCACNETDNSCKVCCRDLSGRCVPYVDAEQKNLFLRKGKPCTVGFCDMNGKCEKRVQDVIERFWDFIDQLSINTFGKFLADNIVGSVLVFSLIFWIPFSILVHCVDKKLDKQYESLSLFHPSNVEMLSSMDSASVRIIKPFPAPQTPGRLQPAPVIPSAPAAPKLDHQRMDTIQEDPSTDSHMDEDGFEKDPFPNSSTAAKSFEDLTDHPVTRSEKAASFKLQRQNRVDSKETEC
inactive: erlotinib 0.021 | [14] -0.013 | [1] 0.017 | [15] 0.023 | [2] -0.023 | [3] 0.044 | [16] -0.115 | [12] 0.052 | [13] -0.093 | IRAK-1-4 Inhibitor I 0.04 | ibrutinib 0.037 | ralimetinib -0.012 | [5] -0.032 | [6] -0.056 | [7] 0.16 | [8] -0.029 | [9] -0.013 | [10] -0.027

AGPAT2 (UniProt O15120)
inactive: erlotinib -0.032 | [14] -0.064 | [1] 0.013 | [15] 0.245 | [3] -0.114 | [16] 0.024 | [12] -0.038 | [13] 0.069 | IRAK-1-4 Inhibitor I -0.027 | ralimetinib 0.1 | [5] -0.071 | [6] 0.046 | [7] 0.03 | [9] -0.064 | [10] 0.013

ARHGEF2 (UniProt V9GYF0)
inactive: [14] -0.056 | [15] -0.125 | [3] 0.012 | [16] 0.078 | [12] -0.009 | [13] -0.058 | IRAK-1-4 Inhibitor I 0.062 | [4] 0.02 | ralimetinib -0.041 | [5] -0.126 | [7] -0.055 | [8] -0.011 | [10] 0.008 | [11] -0.07

AP3D1 isoform 2 (UniProt O14617)
inactive: erlotinib 0.029 | [14] -0.082 | [1] -0.15 | [15] -0.162 | [16] -0.026 | [4] -0.085 | [6] 0.09 | [7] 0.127 | [11] 0.053

ANP32E isoform 3 (UniProt Q9BTT0)
inactive: [14] -0.079 | [15] -0.002 | [2] -0.011 | [16] 0.012 | [12] 0.075 | [13] -0.01 | ibrutinib -0.065

ALDH3A1 (UniProt P30838)
Sequence of UniProt P30838 (P30838 whole entry, looked up): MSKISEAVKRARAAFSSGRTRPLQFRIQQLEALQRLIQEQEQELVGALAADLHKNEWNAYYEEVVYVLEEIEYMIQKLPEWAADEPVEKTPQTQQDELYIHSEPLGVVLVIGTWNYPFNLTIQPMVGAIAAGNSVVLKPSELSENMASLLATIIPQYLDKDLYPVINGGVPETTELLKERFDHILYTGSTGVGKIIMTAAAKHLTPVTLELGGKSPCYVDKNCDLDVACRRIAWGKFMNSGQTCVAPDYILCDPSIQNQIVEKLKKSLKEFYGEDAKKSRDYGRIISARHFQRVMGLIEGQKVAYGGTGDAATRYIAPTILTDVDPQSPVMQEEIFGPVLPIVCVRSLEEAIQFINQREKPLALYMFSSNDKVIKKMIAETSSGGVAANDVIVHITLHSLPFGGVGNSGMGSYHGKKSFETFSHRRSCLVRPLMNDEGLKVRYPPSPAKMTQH
active: [8] 1.23
inactive: erlotinib 0.147 | [1] 0.257 | [3] 0.147 | IRAK-1-4 Inhibitor I 0.059 | [4] -0.197 | ralimetinib -0.274 | [5] -0.259 | [6] 0.04 | [9] 0.432 | [10] -0.001 | [11] -0.119

ALKBH1 (UniProt Q13686)
inactive: erlotinib 0.033 | [14] -0.042 | [1] -0.02 | [15] 0.052 | [3] 0.024 | [16] -0.022 | [12] 0.211 | [13] 0.041 | IRAK-1-4 Inhibitor I -0.11 | ralimetinib 0.095 | [5] -0.1 | [6] 0.008 | [7] -0.003 | [8] -0.102 | [10] 0.093

ACAT1, A0A5F9ZHJ0
inactive: [3] -0.128 | IRAK-1-4 Inhibitor I 0.075 | ralimetinib 0.034 | [5] -0.129 | [7] -0.106 | [10] 0.013

ABCC5 (UniProt O15440)
Sequence of UniProt O15440 (O15440 whole entry, looked up): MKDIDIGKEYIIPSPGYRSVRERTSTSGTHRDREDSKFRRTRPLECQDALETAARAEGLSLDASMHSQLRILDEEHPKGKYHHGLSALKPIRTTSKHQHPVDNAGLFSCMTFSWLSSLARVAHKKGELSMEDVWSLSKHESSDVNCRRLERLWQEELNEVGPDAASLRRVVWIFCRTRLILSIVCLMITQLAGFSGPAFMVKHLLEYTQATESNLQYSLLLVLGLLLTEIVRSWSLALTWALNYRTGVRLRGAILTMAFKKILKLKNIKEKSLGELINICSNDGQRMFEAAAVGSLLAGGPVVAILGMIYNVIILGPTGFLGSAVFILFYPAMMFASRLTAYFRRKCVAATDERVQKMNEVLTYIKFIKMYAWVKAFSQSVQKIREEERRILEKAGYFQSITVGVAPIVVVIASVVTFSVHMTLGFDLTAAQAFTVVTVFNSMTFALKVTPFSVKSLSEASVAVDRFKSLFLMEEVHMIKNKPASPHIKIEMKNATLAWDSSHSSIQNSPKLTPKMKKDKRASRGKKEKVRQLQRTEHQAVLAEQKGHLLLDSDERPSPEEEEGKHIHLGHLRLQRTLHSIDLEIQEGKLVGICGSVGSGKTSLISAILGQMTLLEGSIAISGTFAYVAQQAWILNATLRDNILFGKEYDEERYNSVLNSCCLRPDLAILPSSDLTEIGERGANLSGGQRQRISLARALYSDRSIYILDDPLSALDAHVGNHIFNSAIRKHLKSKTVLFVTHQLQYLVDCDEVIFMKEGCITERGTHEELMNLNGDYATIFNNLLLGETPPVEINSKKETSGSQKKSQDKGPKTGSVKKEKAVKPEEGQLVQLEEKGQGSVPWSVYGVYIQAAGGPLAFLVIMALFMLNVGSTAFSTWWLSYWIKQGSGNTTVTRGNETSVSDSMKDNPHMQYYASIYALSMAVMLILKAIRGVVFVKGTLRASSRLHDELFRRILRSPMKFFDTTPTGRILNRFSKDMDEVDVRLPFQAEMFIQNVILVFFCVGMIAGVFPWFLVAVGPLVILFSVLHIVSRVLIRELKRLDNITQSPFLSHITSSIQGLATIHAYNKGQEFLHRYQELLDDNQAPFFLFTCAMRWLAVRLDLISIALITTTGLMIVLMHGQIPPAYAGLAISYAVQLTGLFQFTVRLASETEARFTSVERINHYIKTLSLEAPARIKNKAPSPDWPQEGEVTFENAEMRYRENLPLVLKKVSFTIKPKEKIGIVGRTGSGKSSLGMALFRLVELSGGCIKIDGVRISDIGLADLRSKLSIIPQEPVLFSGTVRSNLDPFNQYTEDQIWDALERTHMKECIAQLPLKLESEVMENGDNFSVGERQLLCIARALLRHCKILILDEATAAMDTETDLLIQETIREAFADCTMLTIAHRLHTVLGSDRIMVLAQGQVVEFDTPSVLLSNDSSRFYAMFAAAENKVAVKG
inactive: erlotinib 0.059 | [14] -0.581 | [1] 0.057 | [15] -0.028 | [2] -0.127 | [3] -0.112 | [16] -0.248 | [12] -0.038 | [13] 0.072 | IRAK-1-4 Inhibitor I -0.067 | ibrutinib -0.109 | [4] 0.012 | ralimetinib -0.216 | [5] -0.145 | [6] -0.015 | [8] -0.094 | [9] 0.019 | [10] 0.187 | [11] -0.019

ANKRD44 isoform 2 (UniProt Q8N8A2)
Sequence of UniProt Q8N8A2 (Q8N8A2 whole entry, looked up): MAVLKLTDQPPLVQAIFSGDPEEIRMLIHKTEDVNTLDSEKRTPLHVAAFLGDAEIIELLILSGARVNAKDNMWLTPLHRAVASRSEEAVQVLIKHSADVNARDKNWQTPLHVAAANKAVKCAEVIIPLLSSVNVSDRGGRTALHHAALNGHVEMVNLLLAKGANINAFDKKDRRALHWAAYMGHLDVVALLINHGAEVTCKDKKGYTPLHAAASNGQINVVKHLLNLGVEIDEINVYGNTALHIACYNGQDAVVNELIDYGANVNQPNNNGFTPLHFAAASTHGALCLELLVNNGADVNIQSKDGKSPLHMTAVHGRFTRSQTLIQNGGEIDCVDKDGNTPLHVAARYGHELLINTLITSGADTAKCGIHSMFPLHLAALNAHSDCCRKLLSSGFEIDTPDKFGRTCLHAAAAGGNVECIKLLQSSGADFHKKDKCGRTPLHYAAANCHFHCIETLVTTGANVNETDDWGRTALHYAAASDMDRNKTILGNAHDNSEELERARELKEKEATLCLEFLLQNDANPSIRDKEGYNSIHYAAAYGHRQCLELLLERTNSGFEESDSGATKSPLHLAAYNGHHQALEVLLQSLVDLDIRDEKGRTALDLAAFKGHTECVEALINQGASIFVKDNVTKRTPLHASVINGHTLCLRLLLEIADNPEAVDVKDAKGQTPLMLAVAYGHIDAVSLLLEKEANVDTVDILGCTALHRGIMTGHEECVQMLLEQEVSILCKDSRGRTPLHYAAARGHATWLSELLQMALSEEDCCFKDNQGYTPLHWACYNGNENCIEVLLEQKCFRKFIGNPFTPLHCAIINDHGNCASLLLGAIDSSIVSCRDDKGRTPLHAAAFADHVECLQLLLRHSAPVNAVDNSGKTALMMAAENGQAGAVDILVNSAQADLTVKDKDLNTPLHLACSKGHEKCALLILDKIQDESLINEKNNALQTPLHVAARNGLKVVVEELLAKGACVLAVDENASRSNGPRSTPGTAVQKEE
inactive: erlotinib -0.034 | [14] -0.035 | [1] 0.002 | [15] -0.083 | [2] -0.016 | [16] -0.257 | [12] -0.059 | [13] -0.032 | ibrutinib -0.131 | [4] 0.067 | [6] -0.026 | [7] 0.075 | [11] -0.029

ABRACL (UniProt Q9P1F3)
Sequence of UniProt Q9P1F3 (Q9P1F3 whole entry, looked up): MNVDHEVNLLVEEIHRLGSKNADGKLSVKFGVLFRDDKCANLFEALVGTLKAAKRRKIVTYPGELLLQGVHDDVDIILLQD
inactive: erlotinib -0.013 | [1] 0.056 | [2] 0.103 | ibrutinib 0.109 | [4] -0.179 | [6] 0.001 | [7] -0.112 | [8] 0.142 | [9] 0.051 | [11] 0.015

ALG13 isoform 2 (UniProt Q9NP73)
inactive: [7] 0.03

ADD1 isoform 4 (UniProt P35611)
inactive: erlotinib -0.016 | [14] -0.059 | [1] 0.011 | [15] 0.089 | [2] -0.088 | [3] -0.081 | [16] -0.025 | [12] 0.028 | [13] -0.009 | IRAK-1-4 Inhibitor I 0.093 | ibrutinib 0.214 | [4] 0.003 | ralimetinib -0.104 | [5] -0.356 | [6] 0.056 | [8] 0.004 | [10] 0.017 | [11] -0.341

ABHD13 (UniProt Q7L211)
Sequence of UniProt Q7L211 (Q7L211 whole entry, looked up): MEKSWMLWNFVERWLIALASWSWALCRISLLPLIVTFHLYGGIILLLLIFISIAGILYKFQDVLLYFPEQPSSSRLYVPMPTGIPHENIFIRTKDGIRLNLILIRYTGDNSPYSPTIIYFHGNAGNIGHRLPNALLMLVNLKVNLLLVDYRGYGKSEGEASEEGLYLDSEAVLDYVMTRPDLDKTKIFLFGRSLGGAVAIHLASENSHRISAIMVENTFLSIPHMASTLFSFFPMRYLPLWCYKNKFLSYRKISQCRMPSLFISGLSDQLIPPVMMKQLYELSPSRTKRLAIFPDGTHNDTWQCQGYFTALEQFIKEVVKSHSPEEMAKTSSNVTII
inactive: [14] 0.015 | [15] 0.021 | [2] 0.011 | [16] -0.071 | [12] 0.176 | [13] 0.04 | ibrutinib 0.041 | [4] -0.017 | [7] -0.028 | [8] 0.196 | [9] 0.03 | [11] 0.003

ANKRD40 (UniProt Q6AI12)
Sequence of UniProt Q6AI12 (Q6AI12 whole entry, looked up): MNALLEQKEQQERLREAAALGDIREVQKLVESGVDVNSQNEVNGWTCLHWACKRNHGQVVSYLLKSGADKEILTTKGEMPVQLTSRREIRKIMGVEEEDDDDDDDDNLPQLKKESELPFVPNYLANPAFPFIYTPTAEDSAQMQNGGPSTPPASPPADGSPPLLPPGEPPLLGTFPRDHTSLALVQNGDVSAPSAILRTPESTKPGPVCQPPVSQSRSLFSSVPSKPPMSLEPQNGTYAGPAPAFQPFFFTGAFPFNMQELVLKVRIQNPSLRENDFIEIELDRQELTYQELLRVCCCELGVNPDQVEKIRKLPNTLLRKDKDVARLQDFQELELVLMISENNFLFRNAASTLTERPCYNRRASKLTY
inactive: erlotinib 0.085 | [14] -0.269 | [1] 0.093 | [15] -0.143 | [2] 0.232 | [3] 0.065 | [16] -0.163 | [12] 0.296 | [13] 0.203 | IRAK-1-4 Inhibitor I -0.091 | ibrutinib 0.008 | ralimetinib 0.062 | [5] 0.05 | [6] 0.051 | [7] 0.027 | [8] -0.231 | [9] 0.075 | [10] 0.087
